Measured values published in PubChem BioAssay (NCI).
This is part of a sample that, as a whole, favours compounds with a hit. Of some 79,000 tested, about 15% had one in any assay. The source made the active and inactive calls. No stated cut-off is given here; in the data, active means growth inhibition above about 70%; inactive means the rest.

Columns and labels:
[1] = NCI Yeast Anticancer Drug Screen. Data for the rad50 strain (AID 155);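 further: 0% = growth of vehicle-only cultures of the same strain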; conditions: S. cerevisiae rad50 strain growth inhibition; at 50.0 µM; stronger effect = higher value
How it was run: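 Relative growth inhibition (compound vs vehicle) was measured in yeast with a defined repair-gene alteration.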

[2] = NCI Yeast Anticancer Drug Screen. Data for the mec2-1 strain (AID 157); conditions: S. cerevisiae mec2-1 strain, at 50.0 µM, stronger effect = higher value
How it was run: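 Strain: mec2-1 (DNA repair/cell cycle alteration). Compound exposure, then growth measured; inhibition expressed relative to vehicle.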

[3] = NCI Yeast Anticancer Drug Screen. Data for the sgs1 mgt1 strain (AID 161);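 further: 0% = growth of cultures given vehicle only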; conditions: S. cerevisiae sgs1 mgt1 strain, at 50.0 µM, stronger effect = higher value
How it was run: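 Test agents were incubated with a DNA-repair-mutant yeast strain. Growth was then read and compared against vehicle-treated controls.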

[4] = NCI Yeast Anticancer Drug Screen. Data for the cln2 rad14 strain (AID 165);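 further: 0% = growth equal to vehicle treated cultures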; conditions: S. cerevisiae cln2 rad14 strain, at 50.0 µM, stronger effect = higher value
How it was run: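 Compounds are applied to the cln2 rad14 yeast strain, and growth is then compared with that of vehicle-treated cultures to give inhibition.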

[5] = NCI Yeast Anticancer Drug Screen. Data for the bub3 strain (AID 167); conditions: S. cerevisiae bub3 mutant strain, at 50.0 µM, stronger effect = higher value
How it was run: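 Screening used yeast with an engineered genetic alteration affecting cell cycle control. Compound-exposed cultures were compared with vehicle cultures, and reduced growth was taken as inhibition.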

[6] = NCI Yeast Anticancer Drug Screen. Data for the mlh1 rad18 strain (AID 175); conditions: S. cerevisiae mlh1 rad18 strain growth inhibition; at 50.0 µM; stronger effect = higher value
How it was run: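 Read-out is yeast growth inhibition, calculated against vehicle-only controls. The compound was applied to a strain engineered with DNA damage repair alterations.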

Measured: growth inhibition

C#CCn1cc(F)c(=O)n(CC#C)c1=O
inactive: [1] -50.2% | [2] -30.8% | [3] -4.55% | [4] -33.9% | [5] -0.05% | [6] -2.05%

COc1ccc(/C=N/N2CN(C(C)C(=O)O)B(N(CCO)CCO)N=C2N)cc1OC (stereo not given)
inactive: [1] 15.2% | [2] 5.3% | [3] 7.55% | [4] 20.9% | [5] 7.65% | [6] 20.9%

N#Cc1sc2c(c1OC(=O)c1ccc(C(F)(F)F)cc1)c(=O)n(-c1ccccc1)c(=S)n2-c1ccccc1
inactive: [1] -11.9% | [2] 0.9% | [3] 1.05% | [4] 0.8% | [5] -6.2% | [6] 3.05%

CCN(CC)C1Oc2cc3c(cc2C(c2cccc(OC)c2OC)C1C)OCO3 (stereo not given)
inactive: [1] 28.4% | [2] 28.8% | [3] 46.5% | [4] 41.7% | [5] 41.9% | [6] 63.3%

O=C(NC1C=Nc2ccc([N+](=O)[O-])cc2NC1=O)c1ccc(Cl)cc1 (stereo not given)
inactive: [1] 13.2% | [2] 7.8% | [3] 7.35% | [4] -18% | [5] -1.85% | [6] -8.5%

CN1C2CC(=O)CC1[C@@H]1OC(c3ccccc3)O[C@H]21 (stereo not given in full)
inactive: [1] 6.65% | [2] -3.25% | [3] -15.4% | [4] 27.9% | [5] 17.6% | [6] 19.5%

O=C(O)C(NCCNC(C(=O)O)c1ccccc1)c1ccccc1 (stereo not given)
inactive: [1] 24.2% | [2] 6.7% | [3] 19% | [4] 38.6% | [5] 15.2% | [6] 3.4%

CC1=Nc2c(C)noc2CC(c2ccccc2O)C1 (stereo not given)
inactive: [1] -1.5% | [2] -2.6% | [3] -2.05% | [4] 27.2% | [5] -15.8% | [6] -5.35%

C=CCCCCCCCCC(=O)NCCN1CCOCC1
active: [1] 84.5% | [2] 93.8% | [3] 99.2% | [4] 93.8% | [5] 91.8% | [6] 98.2%

CC(=O)c1cc(-c2ccccn2)c(=O)n2ccccc12
inactive: [1] 26.1% | [2] 15.5% | [3] -19.9% | [4] -0.3% | [5] 5.25% | [6] -4%

Cc1ccc(S(=O)(=O)NNC(=O)c2cccnc2)cc1
inactive: [1] -11.4% | [2] 18.7% | [3] 1.35% | [4] -27.8% | [5] -5.75% | [6] 4.8%

c1ccc(-c2cc3cc4c(cc3[nH]2)Oc2ccccc2O4)cc1
inactive: [1] 5.45% | [2] 14.4% | [3] 18.4% | [4] 10.8% | [5] 5.2% | [6] 3.1%

CC(C)(C)CC(C)(C)c1ccc(OCCOc2ccccc2NS(=O)(=O)c2ccc(N)cc2)cc1
inactive: [1] 47.5% | [2] -0.35% | [3] 33.6% | [4] 1.1% | [5] 10.1% | [6] 23.6%

CCOC(=O)c1c(/N=C/c2cc(Br)ccc2O)sc2c1CCCC2
inactive: [1] 11.7% | [2] -7.8% | [3] 0.4% | [4] 12.9% | [5] -1.4% | [6] 10.7%

Cc1ccc2c(c1)C1(c3ccc(Cl)c(Cl)c3)Oc3ccc(C)cc3C(c3ccc(Cl)c(Cl)c3)(O2)O1
inactive: [1] 4.1% | [2] 5.15% | [3] -6.7% | [4] 2.15% | [5] 3.65% | [6] -3%

COc1ccc(CSC(=S)Nc2cc(C)c(C)cc2Br)cc1
active: [1] 96.3% | [2] 97.5% | [3] 97.7% | [4] 97.6% | [5] 96.8% | [6] 96.8%

c1ccc(CSC2(SCc3ccccc3)CCCC2)cc1
inactive: [1] -7.3% | [2] -19.3% | [3] -22.6% | [4] 11.8% | [5] -1.1% | [6] -4.45%

CCOC(=O)C1CSCN1C(C)=O (stereo not given)
inactive: [1] -33.4% | [2] -20.6% | [3] -4.3% | [4] -34.5% | [5] -11.8% | [6] -21.9%

C=C[C@]1(C)CC(=O)C(C(C)C=O)[C@]12C(=O)Oc1cccc(C)c1C2=O (stereo not given in full)
active: [2] 85.5% | [3] 79% | [5] 71.8% | [6] 86.7%
inactive: [1] 63.9% | [4] 58.1%

CCc1ccc2oc(-c3cc(O)c(-c4nc5cc(CC)ccc5o4)cc3O)nc2c1
inactive: [1] -19.2% | [2] -25.9% | [3] -22.2% | [4] 1.1% | [5] -25.5% | [6] 12.6%

CCn1c2c(c3ccccc31)[C@@H](c1ccc(Cl)cc1)CC1C(=O)N(c3ccccc3)C(=O)C21 (stereo not given in full)
inactive: [1] 17.8% | [2] 33.3% | [3] 14.8% | [4] -8.05% | [5] 38.4% | [6] 35.5%

C/C(CCc1cccc([N+](=O)[O-])c1)=N\NC(N)=O
inactive: [1] -19.1% | [2] -10.5% | [3] -6.5% | [4] -1.95% | [5] 7.4% | [6] -29.5%

COC(=O)Nn1cc(C(C(C)=O)C(C)=O)c(C(C)=O)c1C
inactive: [1] -6.9% | [2] -0.15% | [3] 7.9% | [4] -35.6% | [5] -0.05% | [6] 17.9%

Cc1ccccc1N1C(=O)/C(=C/c2ccc(N(CCC#N)CCC#N)cc2)N=C1c1cc([N+](=O)[O-])ccc1Cl
inactive: [1] 4.65% | [2] 1.7% | [3] 26.1% | [4] 7.1% | [5] -1.7% | [6] 6.2%

CC1CC[P+](c2ccccc2)(c2ccccc2)CC1
inactive: [1] 22.9% | [2] 17.4% | [3] 30.3% | [4] 4.5% | [5] 22.1% | [6] 32.5%

CCOC(=O)C1=C(Nc2ccc(F)cc2)C(=O)N(CC)C1
inactive: [1] 1.3% | [2] -15.3% | [3] 24.4% | [4] -6.45% | [5] 19.9% | [6] 21.4%

CN1C(=O)C(O)CC1c1ccccc1C(F)(F)F (stereo not given)
inactive: [1] 11.7% | [2] 4.2% | [3] 31.2% | [4] 17.9% | [5] 5.05% | [6] -30.6%

COc1cc(-c2cc(OC)c(N=N/C(=N/Nc3ccc([N+](=O)[O-])cc3)c3ccc([N+](=O)[O-])cc3)cc2Cl)c(Cl)cc1N=N/C(=N\Nc1ccc([N+](=O)[O-])cc1)c1ccc([N+](=O)[O-])cc1
inactive: [1] 7.9% | [2] 9.65% | [3] -5.95% | [4] -21.2% | [5] -14.2% | [6] -13.8%

Cc1cc(N(CCC#N)CCC#N)ccc1/C=C1N=C(/C=C/c2ccccc2)N(c2ccc(S(N)(=O)=O)cc2)C\1=O
inactive: [1] 0.75% | [2] -0.2% | [3] -18.8% | [4] 0.6% | [5] -21.1% | [6] -3.9%

O=C(NC(=O)C1(C(=O)O)CCCC1)Nc1ccccc1
inactive: [1] 7.95% | [2] -7.05% | [3] 6.4% | [4] -39.1% | [5] 27.4% | [6] -9.15%

CC(C)(C)N(O)c1ccc(P(=O)(c2ccccc2)c2ccccc2)cc1
inactive: [1] 23.4% | [2] 15.4% | [3] 12.3% | [4] -4.7% | [5] -2.35% | [6] 11.8%

S=C1N=C(Cl)/C(=C\c2ccco2)N1
inactive: [1] -4.55% | [2] -18% | [3] 12.1% | [4] 4.2% | [5] 15.9% | [6] -20.6%

O=C1C=C(c2ccccc2)CSC1
inactive: [1] 3.7% | [2] -10.1% | [3] -9.45% | [4] -79.3% | [5] -8.75% | [6] -4.85%

COc1ccc(C2SC(N)=Nc3c2c(C)nn3C(=O)c2ccc(Cl)cc2)cc1 (stereo not given)
inactive: [1] 3.7% | [2] -14.8% | [3] 22.6% | [4] -18.1% | [5] -11.3% | [6] 7.8%

NC(=O)c1c[n+]([O-])ccc1[N+](=O)[O-]
inactive: [1] 40.1% | [2] 5.3% | [3] 34.8% | [4] 28.1% | [5] -14.8% | [6] 18.2%

Cc1ccc(S(=O)(=O)NC(=O)c2ncn(C3OC(CO)C(O)C3O)c2N)cc1 (stereo not given)
inactive: [1] -5.15% | [2] 10.8% | [3] 12.7% | [4] 15.1% | [5] 1.5% | [6] 1.55%

CC(C)=CCC(OC(=O)C=C(C)C)c1cc(O)c2c(O)ccc(O)c2c1O.[Mn] (stereo not given)
inactive: [1] 36.1% | [2] 47.2% | [3] 25.4% | [4] 54.1% | [5] 46%
active: [6] 87.3%

Cc1cccc[n+]1[O-]
inactive: [1] 10.8% | [2] -8% | [3] 5.9% | [4] -13.7% | [5] 1.65% | [6] 7%

CCOC(=O)/C(C#N)=C(\C)c1ccccc1
inactive: [1] 9.65% | [2] -5.3% | [3] 1.2% | [4] 5.15% | [5] -25.7% | [6] -17.6%

N=C(N)c1ccncc1
inactive: [1] -0.6% | [2] 5.75% | [3] 8.45% | [4] -32% | [5] 4.75% | [6] -1.95%
